Assay results: PubChem BioAssay (NCATS)
Several values for one entry are separate records, joined by “and”; a condition that tells them apart may be missing. Identical values can stand only once. Inconclusive results are not listed. Activity calls are given as the source filed them. Calls follow the shape of the dose curve; as a rule, active = well fitted curve in the direction sought with a large enough effect; inconclusive = small, poorly fitted or top-dose-only effect, or another doubt; inactive = no such curve, though single readings can be large; an effect the other way counts as inactive or inconclusive.

What was measured:
HaCat [1] = experiment: Cytotoxic Profiling of Annotated Libraries Using Quantitative High-Throughput Screening (AID 1296008); conditions: Five cell lines viability, CellTiter-Glo ATP luminescence, 48-72 h; max response: stronger effect = lower value; also: nearly all actives have a fitted effect of over 60% in size
Procedure, shortened: (§1)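 Cells exposed to compounds for 48 or 72 hr at 37 degrees Celsius. Viability read as ATP-coupled luminescence with CellTiter-Glo after 10 min at room temperature.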

KB-3-1 = experiment: as above; conditions: Five cell lines viability, CellTiter-Glo ATP luminescence, 48-72 h; max response: stronger effect = lower value
Procedure, shortened: as §1

NIH3T3 [2] = experiment: as above; conditions: Five cell lines viability, CellTiter-Glo ATP luminescence, 48-72 h; max response: stronger effect = lower value
Procedure, shortened: as §1

HACAT [3] = experiment: qHTS assay to identify novel small-molecules to repurpose for Merkel cell carcinoma treatment (AID 1296009); conditions: MCC and control cell lines, CellTiter-Glo viability, 72 h; at 44.8 µM (top of the series) unless noted; also: nearly all actives have a fitted effect of over 60% in size
Procedure, shortened: (§2)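 CellTiter-Glo luminescence after 72 hr compound exposure at 37 degree celsius gave cell viability. Libraries NPC and MIPE were run as 8- and 11-point dose responses; RLUs normalized to DMSO (negative) and no-cell (cytotoxicity) controls.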

MCC-13 = experiment: as above; conditions: MCC and control cell lines, CellTiter-Glo viability, 72 h; series mostly up to 46 µM
Procedure, shortened: as §2

MCC-26 = experiment: as above; conditions: MCC and control cell lines, CellTiter-Glo viability, 72 h; series mostly up to 46 µM
Procedure, shortened: as §2

MKL-1 = experiment: as above; conditions: MCC and control cell lines, CellTiter-Glo viability, 72 h; series mostly up to 46 µM
Procedure, shortened: as §2

MKL-2 = experiment: as above; conditions: MCC and control cell lines, CellTiter-Glo viability, 72 h; series mostly up to 46 µM
Procedure, shortened: as §2

NIH3T3 [4] = experiment: as above; conditions: MCC and control cell lines, CellTiter-Glo viability, 72 h; at 44.8 µM (top of the series) unless noted
Procedure, shortened: as §2

UISO = experiment: as above; conditions: MCC and control cell lines, CellTiter-Glo viability, 72 h; series mostly up to 46 µM
Procedure, shortened: as §2

WaGa = experiment: as above; conditions: MCC and control cell lines, CellTiter-Glo viability, 72 h; series mostly up to 46 µM
Procedure, shortened: as §2

C33A = experiment: Primary qHTS to identify gynecologic anti-cancer compounds using libraries of approved drugs and bioactive compounds (AID 1345084); conditions: Gynecologic cancer cell panel viability, ATPlite luminescence, 48 h; series mostly up to 57.5 µM; also: nearly all actives have a fitted effect of over 55% in size
Procedure, shortened: (§3)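 Cells, 1,000 per well, plated 16 h, then exposed 48 h at 37 C to compounds. Viability by ATPlite luminescence after 15 min at room temperature.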

CAOV3 = experiment: as above; conditions: Gynecologic cancer cell panel viability, ATPlite luminescence, 48 h; series mostly up to 57.5 µM
Procedure, shortened: as §3

CASKI = experiment: as above; conditions: Gynecologic cancer cell panel viability, ATPlite luminescence, 48 h; series mostly up to 57.5 µM
Procedure, shortened: as §3

Es-2 = experiment: as above; conditions: Gynecologic cancer cell panel viability, ATPlite luminescence, 48 h; series mostly up to 57.5 µM
Procedure, shortened: as §3

Hek293T [5] = experiment: as above; conditions: Gynecologic cancer cell panel viability, ATPlite luminescence, 48 h, control line for the selectivity index; series mostly up to 57.5 µM
Procedure, shortened: as §3

JEG-3 = experiment: as above; conditions: Gynecologic cancer cell panel viability, ATPlite luminescence, 48 h; series mostly up to 57.5 µM
Procedure, shortened: as §3

OV90 = experiment: as above; conditions: Gynecologic cancer cell panel viability, ATPlite luminescence, 48 h; series mostly up to 57.5 µM
Procedure, shortened: as §3

HEK293T [6] = experiment: qHTS assay to identify novel small-molecules to repurpose for Merkel cell carcinoma treatment (AID 1296009); conditions: MCC and control cell lines, CellTiter-Glo viability, 72 h; at 44.8 µM (top of the series) unless noted; also: nearly all actives have a fitted effect of over 60% in size
Procedure, shortened: as §2

HeLa = experiment: Primary qHTS to identify gynecologic anti-cancer compounds using libraries of approved drugs and bioactive compounds (AID 1345084); conditions: Gynecologic cancer cell panel viability, ATPlite luminescence, 48 h; series mostly up to 57.5 µM; also: nearly all actives have a fitted effect of over 55% in size
Procedure, shortened: as §3
% is scaled to controls: 0 for no effect and ±100 for the full control effect.

Cc1nnc(C(=O)NC(C)(C)c2nc(C(=O)NCc3ccc(F)cc3)c(O)c(=O)n2C)o1
inactive: max response (HaCat [1]) -1.85% and 3.43% | outcome (HaCat [1]) | max response (KB-3-1) -0.518% and 8.61% | max response (NIH3T3 [2]) -3.12% and 2.12% | outcome (NIH3T3 [2]) | outcome (HACAT [3]) | Potency (MCC-13) | Potency (MCC-26) | Potency (MKL-1) | Potency (MKL-2) | outcome (NIH3T3 [4]) | Potency (UISO) | Potency (WaGa) | Potency (C33A) | Potency (CAOV3) | Potency (CASKI) | Potency (Es-2) | Potency (Hek293T [5]) | Potency (JEG-3) | Potency (OV90)

O=C(O)CCn1c2c(c3ccccc31)C[C@H](NS(=O)(=O)c1ccc(F)cc1)CC2
inactive: max response (HaCat [1]) 4.42% and 4.82% | outcome (HaCat [1]) | max response (KB-3-1) 0.769% and -7.72% | outcome (KB-3-1) | max response (NIH3T3 [2]) -9.59% and 4.36% | outcome (NIH3T3 [2]) | outcome (HACAT [3]) | outcome (HEK293T [6]) | Potency (MCC-13) | Potency (MKL-1) | Potency (MKL-2) | outcome (NIH3T3 [4]) | Potency (UISO) | Potency (WaGa) | Potency (C33A) | Potency (CAOV3) | Potency (CASKI) | Potency (Es-2) | Potency (HeLa) | Potency (Hek293T [5]) | Potency (JEG-3) | Potency (OV90)

Cn1nnc2c(C(N)=O)ncn2c1=O
inactive: max response (HaCat [1]) 0.848% | outcome (HaCat [1]) | max response (KB-3-1) 3.98% and 7.43% | max response (NIH3T3 [2]) -16.1% | outcome (NIH3T3 [2]) | outcome (HACAT [3]) | Potency (MCC-13) | Potency (MKL-1) | Potency (MKL-2) | outcome (NIH3T3 [4]) | Potency (UISO) | Potency (WaGa) | Potency (C33A) | Potency (CAOV3) | Potency (CASKI) | Potency (Es-2) | Potency (Hek293T [5]) | Potency (JEG-3) | Potency (OV90)

CN(Cc1cc(Br)cc(Br)c1N)C1CCCCC1
inactive: max response (HaCat [1]) 3.33% | outcome (HaCat [1]) | max response (KB-3-1) 2.85% and 5.96% | max response (NIH3T3 [2]) 1.21% | outcome (NIH3T3 [2]) | outcome (HACAT [3]) | outcome (HEK293T [6]) | Potency (MCC-13) | Potency (MCC-26) | Potency (MKL-1) | Potency (MKL-2) | outcome (NIH3T3 [4]) | Potency (UISO) | Potency (WaGa) | Potency (C33A) | Potency (CAOV3) | Potency (CASKI) | Potency (Es-2) | Potency (HeLa) | Potency (Hek293T [5]) | Potency (JEG-3) | Potency (OV90)

O=NN(CCCl)C(=O)NC1CCCCC1
inactive: max response (HaCat [1]) 4.22% | outcome (HaCat [1]) | max response (KB-3-1) 2.75% | outcome (KB-3-1) | max response (NIH3T3 [2]) -1.41% | outcome (NIH3T3 [2]) | outcome (HACAT [3]) | outcome (HEK293T [6]) | Potency (MCC-13) | Potency (MCC-26) | Potency (MKL-1) | Potency (MKL-2) | outcome (NIH3T3 [4]) | Potency (UISO) | Potency (WaGa) | Potency (C33A) | Potency (CAOV3) | Potency (CASKI) | Potency (Es-2) | Potency (HeLa) | Potency (Hek293T [5]) | Potency (JEG-3) | Potency (OV90)

CC(C)OC(=O)C(C(=O)OC(C)C)=C1SC=CS1
inactive: max response (HaCat [1]) -22% | outcome (HaCat [1]) | max response (KB-3-1) 13.9% | outcome (KB-3-1) | max response (NIH3T3 [2]) 0.152% | outcome (NIH3T3 [2]) | outcome (HACAT [3]) | Potency (MCC-13) | Potency (MCC-26) | Potency (MKL-1) | Potency (MKL-2) | outcome (NIH3T3 [4]) | Potency (UISO) | Potency (WaGa) | Potency (C33A) | Potency (CAOV3) | Potency (CASKI) | Potency (Es-2) | Potency (Hek293T [5]) | Potency (OV90)

O=S(=O)(O)CCS
inactive: max response (HaCat [1]) -12.1% | outcome (HaCat [1]) | max response (KB-3-1) 0.578% | max response (NIH3T3 [2]) 1.04% and -6.12% | outcome (HACAT [3]) | outcome (HEK293T [6]) | Potency (MCC-13) | Potency (MCC-26) | Potency (MKL-1) | Potency (MKL-2) | Potency (UISO) | Potency (WaGa) | Potency (C33A) | Potency (CAOV3) | Potency (CASKI) | Potency (Es-2) | Potency (HeLa) | Potency (Hek293T [5]) | Potency (JEG-3) | Potency (OV90)

CCCN[C@H]1CCc2nc(N)sc2C1
inactive: max response (HaCat [1]) 3.55% | outcome (HaCat [1]) | max response (KB-3-1) 5.22% and 4.84% | max response (NIH3T3 [2]) 4.11% and -1.47% | outcome (HACAT [3]) | outcome (HEK293T [6]) | Potency (MCC-13) | Potency (MCC-26) | Potency (MKL-1) | Potency (MKL-2) | Potency (UISO) | Potency (WaGa) | Potency (C33A) | Potency (CAOV3) | Potency (CASKI) | Potency (Es-2) | Potency (HeLa) | Potency (Hek293T [5]) | Potency (JEG-3) | Potency (OV90)

CCn1cc(C(=O)O)c(=O)c2cc(F)c(N3CCNCC3)cc21
inactive: max response (HaCat [1]) -20% | outcome (HaCat [1]) | max response (KB-3-1) -20.2% and -20.3% | outcome (KB-3-1) | max response (NIH3T3 [2]) -0.113% and -7.16% | outcome (HACAT [3]) | Potency (MCC-13) | Potency (MCC-26) | Potency (MKL-1) | Potency (MKL-2) | Potency (UISO) | Potency (WaGa) | Potency (CAOV3) | Potency (CASKI) | Potency (Es-2) | Potency (Hek293T [5]) | Potency (JEG-3) | Potency (OV90)

C[C@@H]1CN(c2c(F)c(N)c3c(=O)c(C(=O)O)cn(C4CC4)c3c2F)C[C@H](C)N1
inactive: max response (HaCat [1]) -0.171% | outcome (HaCat [1]) | max response (KB-3-1) 8.25% and 3.23% | max response (NIH3T3 [2]) 0.0179% and 2.17% | outcome (HACAT [3]) inactive [at 17.4 µM] | outcome (HEK293T [6]) inactive [at 17.4 µM] | Potency (MCC-13) | Potency (MCC-26) | Potency (MKL-1) | Potency (MKL-2) | Potency (UISO) | Potency (WaGa) | Potency (C33A) | Potency (CAOV3) | Potency (CASKI) | Potency (Es-2) | Potency (Hek293T [5]) | Potency (JEG-3) | Potency (OV90)
